Common to all, as to test: qHTS profiling for inhibitors of Plasmodium falciparum proliferation (AID 504749); also: nearly all actives have a fitted effect of over 60% in size
What all share (settings): P. falciparum in erythrocytes, SYBR Green DNA, 72 h; series mostly up to 28.7 µM
In general terms: In qHTS, concentration-response curves come from the screen itself.

In one test the test system is FAB9. The gist of the method:
(§1)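 P. falciparum-infected erythrocytes (0.3% parasitemia, 2.5% hematocrit final) were exposed to compounds for 72 h at 37 C in 5% CO2, then lysed with SYBR Green buffer overnight at room temperature; parasite DNA fluorescence was normalized to artemisinin and DMSO controls.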

For a further test, the system named is GB4. The gist of the method: as §1
The next test has as its system HB3. The gist of the method: as §1
The subject of another test is ICS. The essentials:
as §1

The test system of the next test is JCK. The essentials:
as §1

For another test, the system named is N140. The gist of the method: as §1
The subject of a further test is P93_24. The essentials:
as §1

In another test the test system is P94_40. The gist of the method:
as §1

The test system of a further test is PAD. The gist of the method:
as §1

The next test concerns PC15. The essentials: as §1

23 compounds from PubChem BioAssay (NCATS) can be followed below.

Records with an inconclusive call do not appear. Calls of active or inactive are those of the source. Calls follow the shape of the dose curve; as a rule, active = well fitted inhibition curve with a large enough effect; inconclusive = small, poorly fitted or top-dose-only effect; inactive = flat fitted curve, though single readings scatter.
Potency is read from the fitted curve at half-maximal effect.

With `ClCC1CO1` (stereo not given), the Potency result in the test on FAB9, in the test with GB4, in the test with HB3, with ICS, with JCK and in the test with N140 was “inactive” each time. Also, the Potency result in the test with P93_24, with P94_40, in the test with PAD and in the test with PC15 was “inactive” each time.
With `[O]=[Cd]`, the Potency result in the test with FAB9, in the test on GB4, in the test with HB3, with ICS, with JCK and in the test with N140 was “inactive” each time. For the same compound, the Potency entry with P93_24, with P94_40, in the test with PAD and in the test on PC15 was “inactive” throughout.
Take `C[CH2][Hg][S]c1ccccc1C(=O)O`: the Potency was 5620 nM (active) in the test on FAB9; 1690 nM (active) with GB4; 2240 nM (active) with HB3; 1260 nM (active) with ICS; 10000 nM (active) in the test with JCK; 2240 nM (active) in the test on N140. Also, the Potency in the test on P93_24 is 2820 nM (active); in the test on P94_40, 3160 nM (active); in the test on PAD, 2820 nM (active); in the test with PC15, 4470 nM (active).
Regarding `S=C(S)N1CCNCC1`, the Potency entry with FAB9, with GB4, in the test on HB3, with ICS, in the test on JCK and with N140 was “inactive” each time. Moreover, the Potency result in the test with P93_24, with P94_40, with PAD and in the test with PC15 was “inactive” throughout.
Regarding `[N-]=[N+]=CC(=O)OCC(N)C(=O)O` (stereo not given), the Potency result in the test on FAB9, in the test with GB4, in the test with HB3, with ICS, in the test with JCK and with N140 was “inactive” in each case. The Potency entry in the test with P93_24, with P94_40, in the test with PAD and in the test on PC15 was “inactive” each time.
On to `CCCC(C)(COC(N)=O)COC(=O)NC1CC1` (stereo not given), for which the Potency entry with FAB9, in the test on GB4, with HB3, in the test on ICS, in the test on JCK and in the test on N140 was “inactive” in each case. The Potency entry in the test on P93_24, in the test on P94_40, in the test with PAD and in the test with PC15 was “inactive” throughout.
With `C=CCN1CC[C@]23c4c5ccc(O)c4O[C@H]2[C@@H](O)C=C[C@H]3[C@H]1C5`, the Potency entry with FAB9, in the test on GB4, with HB3, in the test with ICS, in the test on JCK and with N140 was “inactive” throughout. The Potency result in the test on P93_24, in the test on P94_40, in the test on PAD and in the test with PC15 was “inactive” throughout.
For `CCC1(C)CC(=O)NC(=O)C1`, the Potency result with FAB9, in the test with GB4, in the test with HB3, in the test on ICS, in the test on JCK and with N140 was “inactive” throughout. For the same compound, the Potency entry in the test on P93_24, in the test with P94_40, in the test on PAD and in the test with PC15 was “inactive” in each case.
For `O=Cc1ccco1`, the Potency result in the test with FAB9, in the test with GB4, with HB3, in the test with ICS, in the test on JCK and in the test on N140 was “inactive” throughout. Further, the Potency result with P93_24, with P94_40, in the test on PAD and in the test on PC15 was “inactive” each time.
On to `ClC(Cl)(Cl)Cl`, for which the Potency result in the test on FAB9, in the test on GB4, in the test with HB3, in the test on ICS, with JCK and with N140 was “inactive” in each case. The Potency result in the test with P93_24, in the test with P94_40, in the test on PAD and in the test with PC15 was “inactive” each time.
As for `CC(C)CCON=O`, the Potency entry in the test with FAB9, in the test on GB4, in the test on HB3, in the test with ICS, in the test with JCK and with N140 was “inactive” throughout. The Potency result with P93_24, with P94_40, in the test with PAD and in the test on PC15 was “inactive” in each case.
Regarding `N#CC1(N2CCCCC2)CCCCC1`, the Potency result in the test on FAB9, in the test with GB4, in the test on HB3, in the test on ICS, in the test with JCK and with N140 was “inactive” in each case. For the same compound, the Potency entry with P93_24, with P94_40, in the test on PAD and with PC15 was “inactive” each time.
Turning to `CCC1(c2ccccc2)C(=O)NC(=O)N(C(=O)c2ccccc2)C1=O` (stereo not given), the Potency result in the test with FAB9, in the test with GB4, with HB3, in the test with ICS, in the test on JCK and in the test with N140 was “inactive” in each case. In addition, the Potency entry in the test with P93_24, in the test with P94_40, in the test on PAD and with PC15 was “inactive” throughout.
Regarding `CCCC(C)C1(CC)C(=O)NC(=O)NC1=O` (stereo not given), the Potency result in the test with FAB9, in the test on GB4, in the test with HB3, in the test with ICS, in the test with JCK and with N140 was “inactive” throughout. Further, the Potency result in the test with P93_24, with P94_40, in the test on PAD and with PC15 was “inactive” each time.
Consider `COC1=CC=C2[C@H]3Cc4ccc(OC)c5c4[C@@]2(CCN3C)[C@H]1O5`, for which the Potency entry with FAB9, with GB4, in the test on HB3, with ICS, with JCK and in the test with N140 was “inactive” each time. Further, the Potency result with P93_24, in the test on P94_40, in the test with PAD and with PC15 was “inactive” throughout.
On to `c1csc(C2(N3CCCCC3)CCCCC2)c1`, for which the Potency entry in the test on FAB9, in the test with GB4, with HB3, in the test on ICS, with JCK and in the test with N140 was “inactive” throughout. The Potency result in the test on P93_24, in the test with P94_40, in the test with PAD and in the test on PC15 was “inactive” in each case.
For the compound `c1ccc2sc(SNC3CCCCC3)nc2c1`, the Potency entry in the test on FAB9, in the test with GB4, with HB3, in the test with ICS, in the test with JCK and in the test with N140 was “inactive” in each case. For the same compound, the Potency result with P93_24, in the test with P94_40, in the test with PAD and with PC15 was “inactive” throughout.
As to `CC(Cc1ccccc1)NC=O` (stereo not given), the Potency result in the test with FAB9, with GB4, with HB3, in the test on ICS, in the test with JCK and in the test with N140 was “inactive” each time. The Potency entry with P93_24, with P94_40, in the test with PAD and in the test on PC15 was “inactive” each time.
`O=C1CN(O)C(c2ccccc2)=c2cc(Cl)ccc2=N1`: the Potency result with FAB9, in the test with GB4, with HB3, in the test with ICS, with JCK and in the test on N140 was “inactive” in each case. Moreover, the Potency entry in the test on P93_24, in the test with P94_40, with PAD and with PC15 was “inactive” throughout.
With `CCC(N)Cc1c[nH]c2ccccc12` (stereo not given), the Potency entry in the test on FAB9, in the test with GB4, with HB3, in the test on ICS, with JCK and with N140 was “inactive” throughout. For the same compound, the Potency entry in the test on P93_24, in the test on P94_40, in the test on PAD and with PC15 was “inactive” each time.
For `CC(=O)OC1CN2CCC1CC2` (stereo not given), the Potency entry in the test on FAB9, in the test with GB4, in the test on HB3, in the test with ICS, in the test on JCK and in the test with N140 was “inactive” in each case. The Potency entry in the test on P93_24, in the test on P94_40, in the test with PAD and in the test on PC15 was “inactive” in each case.
For the compound `CN1c2ccccc2C(NCCCCCCC(=O)O)c2ccc(Cl)cc2S1(=O)=O` (stereo not given), the Potency result in the test with FAB9, in the test on GB4, in the test with HB3, in the test with ICS, in the test on JCK and in the test with N140 was “inactive” throughout. In addition, the Potency entry in the test on P93_24, with P94_40, with PAD and with PC15 was “inactive” in each case.
Take `O=C1CCCCC1CN1CCCCC1` (stereo not given): the Potency entry in the test on FAB9, in the test with GB4, with HB3, in the test with ICS, in the test on JCK and in the test on N140 was “inactive” in each case. The Potency entry in the test on P93_24, in the test on P94_40, with PAD and in the test on PC15 was “inactive” each time.
